Screening data from PubChem.
HP1b binding inh = HP1-beta chromodomain-methylated histone interaction inhibition | AID 540317 | Potency, µM (doses to about 114 µM), inactives show at the top dose activity change, negative = inhibition, hits mostly inhibitors | AlphaScreen HP1-beta / biotin-H3K9me3 peptide binding | actives 0.56% (n = 390,000); also: nearly all actives have a fitted effect of over 70% in size
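Compound inhibition of the preformed complex between 50 nM HP1-beta and 50 nM biotinylated H3K9me3 peptide was read by AlphaScreen. Buffer was PBS pH 7.4 with 0.01% Tween-20. Incubations ran 30 min at room temperature, with 10 ug/mL donor/acceptor beads.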
JMJD2A Tudor inh = inhibitors of human JMJD2A Tudor domain; Potency, µM (titrated, usually from 114 µM), inactives show at the top dose activity change, negative = inhibition, most hits filed as inhibitors; AlphaScreen JMJD2A-Tudor / H3K4me3 peptide binding; O75164; actives 4.4% (n = 390,000); also: % is scaled to controls: 0 for no effect and ±100 for the full control effect; nearly all actives have a fitted effect of over 50% in size
BAZ2B block = inhibitors of human BAZ2B bromodomain. AlphaScreen BAZ2B-H3K14Ac peptide displacement. Potency, µM (series often up to 114 µM), inactives show at the highest dose activity change, negative = inhibition, usual class: inhibitors. actives 4.4% (n = 360,000). AID 504333; also: % is scaled to controls: 0 for no effect and ±100 for the full control effect; nearly all actives have a fitted effect of over 60% in size
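BAZ2B 50 nM plus b-H3(5-23)K14Ac 50 nM, PBS pH 7.4/0.01% Tween-20, 30 min RT; compound added (max 110 uM), 30 min RT; streptavidin donor/Ni-chelate acceptor beads 10 ug/mL final, 20 min dark; AlphaScreen read.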
Sfp PPTase inh = blocks B. subtilis Sfp PPTase activity. Potency, µM, for the others: largest response in the series, negative = inhibition, hits mostly inhibitors. actives 3.5% (n = 310,000). Biochemical Sfp PPTase activity, qHTS;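 also: the enzyme is Sfp with the accession as filed and its product quenches rhodamine fluorescence; 0% = enzyme reaction without inhibitor and -100% = no enzyme wells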
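Buffer: 50 mM Hepes-Na pH 7.6, 10 mM MgCl2, 0.01% Nonidet P-40, 0.01% BSA. Enzyme 15 nM, pre-exposed to compound 15 min; substrates then added and fluorescence change tracked over 30 min.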
G9a inh = inhibitors of human histone lysine methyltransferase G9a. AID 504332. Potency, µM (series often up to 102 µM), for the others: at the top dose activity, negative = inhibition, hits mostly inhibitors. actives 8.8% (n = 350,000). Q96KQ7. G9a H3K9 monomethylation, AlphaScreen, 2 h; also: % is scaled to controls: 0 for no effect and ±100 for the full control effect; nearly all actives have a fitted effect of over 75% in size
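AlphaScreen detection with an anti-monomethyl H3K9 antibody quantified product after a 2 h room-temperature reaction containing 500 nM biotinylated H3K9 peptide, 20 µM SAM and 20 nM enzyme, which had been preincubated 15 min with compound.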
PLK1 PBD block = PLK1 (human) polo-box domain binding inhibition | P53350 | AID 720504 | Plk1 PBD binding of FITC phosphopeptide, fluorescence polarization | Potency, µM, for the others: max response, negative = inhibition, usual class: inhibitors | actives 2.8% (n = 360,000); also: series mostly up to about 57 µM; % is scaled to controls: 0 for no effect and ±100 for the full control effect; nearly all actives have a fitted effect of over 65% in size
Numbers without * were called inactive; ? = inconclusive; . = no result given; ! = not confirmed by another sample; [ ] = dose if it differs, or a comment. This is a sample that favours compounds with a hit; in the whole collection about 12% have one here. Calls follow the shape of the dose curve; as a rule, active = well fitted curve in the direction sought with a large enough effect; inconclusive = small, poorly fitted or top-dose-only effect, or another doubt; inactive = no such curve, though single readings can be large; an effect the other way counts as inactive or inconclusive. Potency is read from the fitted curve at half-maximal effect.

SMILES | HP1b binding inh | JMJD2A Tudor inh | BAZ2B block | Sfp PPTase inh | G9a inh | PLK1 PBD block
CC1(C)CC(NC(=O)c2cc(S(=O)(=O)N3CCOCC3)c(Cl)cc2Cl)CC(C)(C)N1 | 35% | -1% | 50µM* | . | 8%[0.501 µM] | -6%
COc1cc2nc(N(C)CCCNC(=O)C3CCCO3)nc(N)c2cc1OC (centres undefined) | . | . | -3% | 4% | 11µM*! | .
O=C(/C=C/c1ccco1)Oc1ccc(C(=S)N2CCOCC2)cc1 | -20% | 18µM* | -34% | -12% | ? | 12µM*
Cc1ccc(C(=O)Nc2sc(C)c(-c3ccccc3)c2C(N)=O)cc1[N+](=O)[O-] | -44% | ? | 4% | 45µM* | 40µM* | 19µM*
NS(=O)(=O)c1ccc(NC(=S)NCc2cccc(Cl)c2)cc1 | 26% | -16% | 11% | 11% | 45µM* | -2%
O=C(CCN1C(=O)[C@@H]2Cc3ccccc3CN2C1=O)N[C@H](Cc1ccccc1)C(=O)O | 26% | -8% | 4% | 6% | . | -3%
COc1ccccc1-n1ccnc1SCC(=O)NC1CCCC1 | 2% | -9% | -4% | 0% | -5% | -10%
O=C(Cc1nc2ccccc2[nH]1)c1ccc(Cl)cc1 | 18% | -19% | -3% | 16% | 4% | -4%
COc1ccc(NC(=S)NNC(=O)c2ccccc2OC(F)F)cc1 | 5% | -20% | 0% | 3% | ? | -10%
O=C(NCc1ccc(Cl)cc1)C1CCN(C(=O)c2ccc(Cl)cc2)CC1 | 36% | -10% | 12% | . | -30% | -6%
O=[N+]([O-])c1cccc(C2CC(c3ccccc3)=NN2c2ccccc2)c1 (centres undefined) | ? | 28µM* | ? | 1% | 32µM* | -11%
CC(=O)OCOC(=O)CNc1ccccc1OCCOc1ccccc1NCC(=O)OCOC(C)=O | . | . | . | -15% | . | .
COc1ccccc1NC1=C(Cl)C(=O)N(c2ccccc2)C1=O | -28% | ? | ? | -2% | 45µM* | 0%
CN(C)C(=O)CSc1nnc2sc3ccccc3n12 | 21% | 6% | -6% | -2% | 4% | -1%
COCCNC(=O)c1cccc(OC2CCN(Cc3cccc(SC)c3)CC2)c1 | 24% | -20% | -21% | 18% | 1% | -19%
CNC(=S)N/N=C(\C)c1ccc2c(c1)OCCO2 | -1% | -6% | ? | 50µM* | -12%[59 µM] | -3%
C/C=C/C=C\C(=O)Nc1cccc(C2=NOC3(C2)C[C@@H](C(N)=O)N(C(=O)/C(C)=C/C)C3)c1 (some centres undefined) | -25% | ? | -8% | 25µM* | -6%[12.7 µM] | -14%
N#CCCN(NC1=NS(=O)(=O)c2ccccc21)C(=O)c1ccccc1Br | 59% | 35µM* | -1% | 7% | -3%[2.33 µM] | -10%
C[C@H](N)c1nnc(SCC(=O)N(C)C)o1 | 49% | ? | ? | ? | 8.9µM* | -7%
O=C(O)c1ccccc1Cc1ccccc1 | . | . | . | 2% | . | .
CCOc1cccc(C(=O)Nc2nnc(-c3ccco3)s2)c1 | 53% | -16% | ? | -10% | 56µM* | -22%
O=C(NCc1ccco1)C(=S)N1CCCC1 | 18% | 0% | -13% | 35% | 32µM* | -7%
CCOc1ccc(OCC)c(NC(=O)C2CCN(c3nnc(-n4cccc4)s3)CC2)c1 | 16% | -11% | 7%[57.1 µM] | . | 1%[59 µM] | .
O=C(Nc1nnc(-c2ccc(Cl)cc2)o1)c1ccc(N2C(=O)CCC2=O)cc1 | 19% | -14% | -26% | 27% | 43%[59 µM] | -1%
COc1ccccc1/C=C/C(=O)OCC(=O)NC1CCS(=O)(=O)C1 (centres undefined) | 24% | 2% | . | . | . | 4%
SMILES | HP1b binding inh | JMJD2A Tudor inh | BAZ2B block | Sfp PPTase inh | G9a inh | PLK1 PBD block
O=C(Nc1cccc(F)c1)C1CC(=O)N(c2ccc(Cl)cc2)C1 (centres undefined) | 26% | 1%[57.1 µM] | -6% | 3% | -26%[2.33 µM] | ?
COc1ccccc1OCC(=O)Nc1cc2c(cc1C(=O)O)OCCCO2 | 48% | 79µM* | -20% | 79µM* | 7.9µM* | -28%
O=C(Nc1nc(-c2cccs2)cs1)C1=COCCO1 | ? | 14µM* | 1% | -15% | 10% | 3.4µM*
O=C1Nc2ccccc2C1(O)C/C(=N/O)c1ccccc1 (centres undefined) | -16% | 20µM* | -11% | 13% | -5% | 27µM*
CC(=O)Nc1ccc(S(=O)(=O)Nc2cc(C)ccn2)cc1 | 37% | -10% | -11% | 9% | 50µM* | -3%
O=C(Cn1ccc2cc(S(=O)(=O)N3CCCC3)ccc21)NCc1ccco1 | -18% | 79µM* | -11%[57.1 µM] | 5% | ? | ?
COc1cccc(NC(=O)Cc2ccc(NC(=O)N3CCCCc4ccccc43)cc2)c1 | 3% | 11µM* | -1% | . | 0%[59 µM] | .
Cc1[nH]c2ccc(C(=O)NCCCN3CCCC3)cc2c1C | 4%[57 µM] | ? | -24%[57.1 µM] | 8% | ? | -5%
COc1ccc(CNC(=O)CN(C(=O)CCC(=O)Nc2ccccn2)c2ccc(C)cc2)cc1 | 9% | 56µM* | 1% | 4% | -14% | ?
CC[C@]12c3[nH]c4cc(-c5ccco5)ccc4c3CCN1C(=O)[C@@H](CC(=O)NCCC1=CCCCC1)C[C@@H]2C(=O)N1CCN(C(=O)C2CC2)CC1 | 7% | ? | . | . | . | 21µM*
C=C(C)C(=O)OCCOCC | . | . | . | -9% | . | .
CCOc1c(C=C(C#N)C#N)c2ccccc2n1CC | 21% | ? | -39% | 50µM* | 10µM* | -4%
CCn1c2ccccc2c2cc(NC(=O)CN(C)CC(=O)Nc3ccc(N4CCOCC4)cc3)ccc21 | -17% | ? | 28µM* | 15% | 40µM* | 7%
Cc1ccc(OCc2cc(C(=O)NC(C)Cc3cccc(C)n3)no2)cn1 (centres undefined) | 52% | 3% | -8% | -1% | 9%[0.501 µM] | -13%
CCN(CC)CCN(C(=O)C1=COCCO1)c1nc2ccc(C)cc2s1 | 20% | -10% | -22% | 1% | -19% | -6%
COc1cc2nc(NC(=O)c3ccc(S(=O)(=O)N4CCc5ccccc54)cc3)sc2cc1OC | 5%[57 µM] | -31% | -15% | . | 6%[59 µM] | .
CN(C)CCCN(C(=O)COc1ccccc1)c1nc2ccc(F)cc2s1 | 31% | -10% | . | -10% | ? | 4%
